This passage reports AC50 results from PubChem BioAssay AID540356 (Broad Institute, 2011).

Among all 2,500 compounds or so, about 360 (14%) were called active.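 The calls were made as follows: active = signal-lowering compounds whose fitted half-maximal concentration AC50 is no higher than ten times their top tested concentration; inconclusive = flat curve with 30 to 70% inhibition, or poor fit; inactive = flat within 30%, signal increase, or AC50 above limit.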 A selection follows.

The assay in a line: HRP/luminol detection interference without ALR, dose response, artefact control for ALR inhibitor project, biochemical, luminescence, no ALR or DTT, cherry-pick (AID 540356). As to conditions: HRP/H2O2 luminol luminescence counterscreen; series mostly up to 10 µM.
For `COc1ccc(N2CCN(S(=O)(=O)c3cccc4cccnc34)CC2)cc1`, the AC50 entry is “inactive”.

Consider `O=C(N/N=C\c1cccc(Cl)c1)c1ccc(Cn2cccn2)o1`, for which the AC50 entry was “inactive”.

For the compound `COc1cc(/C=N/NC(=O)c2ccc(CSc3nncn3C)cc2)cc(OC)c1O`, the AC50 entry was “inactive”.

As for `COc1ccc(-c2n[nH]c(C)c2-c2ccccc2OC)c(O)c1`, the AC50 result was “inactive”.

Take `Oc1cc(O)cc(/C=C/c2ccc(O)c(O)c2)c1`: the AC50 was 5.21 µM (active).

In the case of `O=C(C1CCCC1)N1CCCC(Nc2ccccc2)C1` (stereo unspecified), the AC50 result is “inactive”.

Regarding `CN1CC(=O)N(CC(=O)Nc2ccc(SC(F)F)cc2)C1=O`, the AC50 result is “inactive”.

With `Oc1ccc(NCc2cccs2)cc1`, the AC50 entry was “inactive”.

For `N#Cc1cnn(-c2ccccc2)c1NC(=O)CN1CCN(c2ccccc2)CC1`, the AC50 entry was “inactive”.

In the case of `Cc1cc(C)n2nc(C(=O)N/N=C/c3ccc(O)cc3)nc2n1`, the AC50 result is “inactive”.

On to `CC(=O)N1CCN(c2ccc(NCc3cccc4ccccc34)cc2)CC1`, for which the AC50 result is “inactive”.

On to `COc1cc(/C=N/NC(=O)c2cc(-c3ccc4c(c3)OCO4)n[nH]2)ccc1O`, for which the AC50 result is “inactive”.

Regarding `COc1cc(/C=C2\CCCc3c2nc2ccccc2c3C(=O)O)cc(Br)c1O`, the AC50 result was “inactive”.

Turning to `Nc1ncc(Br)cc1S(=O)(=O)NCCC(=O)N1CCN(c2ccccc2)CC1`, the AC50 result is “inactive”.

In the case of `C/C(=N\Nc1nc2ccccc2[nH]1)c1cccs1`, the AC50 result is “inactive”.

On to `Cc1nc(C(F)(F)F)c(C(=O)O)cc1-c1nc(-c2ccccc2)cs1`, for which the AC50 result was “inactive”.

`O=C(Nc1ccc2snnc2c1)N1CCN(c2ccccc2)CC1`: the AC50 result was “inactive”.

For `COc1ccc(CC(=O)N2CCN=C2SCc2cccc([N+](=O)[O-])c2)cc1`, the AC50 entry is “inactive”.

Regarding `CN=c1scc(-c2ccccc2F)n1/N=C(\C)c1cccnc1`, the AC50 result was “inactive”.

In the case of `COc1ccc(-c2n[nH]c(=S)n2Cc2ccco2)cc1`, the AC50 result was “inactive”.

For `Cn1c(=O)c2c(nc(N/N=C/c3ccncc3)n2Cc2ccccc2)n(C)c1=O`, the AC50 entry was “inactive”.

As to `CCc1c(C)c2cc(Cl)c(O)c(CN3CCCCC3)c2oc1=O`, the AC50 entry was “inactive”.

As for `COc1ccc(/C=N/Nc2nc3ccccc3[nH]2)cc1OC`, the AC50 result is “inactive”.

Regarding `Cc1ccc(N2C(=O)CC(NNC(=O)c3cccc(S(=O)(=O)N4CCCC4)c3)C2=O)cc1` (stereo unspecified), the AC50 entry was “inactive”.

For the compound `CCN(CC)c1ccc(C2CC(=O)Nc3cc(OC)c(OC)cc32)cc1` (stereo unspecified), the AC50 entry is “inactive”.

On to `CSc1nc(O)c(Nc2cccc(Cl)c2)c(=O)[nH]1`, for which the AC50 result was “inactive”.

As for `Oc1ccccc1N1CCN(c2nnnn2-c2ccccc2)CC1`, the AC50 result was “inactive”.

In the case of `C=CCn1c(C(C)NC(=O)c2cccc(C)c2)n[nH]c1=S` (stereo unspecified), the AC50 result is “inactive”.

For the compound `O=c1[nH]c(/C=C\c2ccccc2F)nc(O)c1[N+](=O)[O-]`, the AC50 entry is “inactive”.

On to `COc1ccccc1C(=O)NCCN1CCN(c2ccccc2)CC1`, for which the AC50 result was “inactive”.

As to `CN(C)S(=O)(=O)c1cccc(-c2cn3cccnc3n2)c1`, the AC50 entry was “inactive”.

For `COc1cccc(/C=N/NC(=O)CC2C(=O)NN=C2C)c1O` (stereo unspecified), the AC50 entry was “inactive”.

With `O=C1CSC(=S)N1c1ccc(O)cc1`, the AC50 entry was “inactive”.

On to `Cc1ccc(S(=O)(=O)NN2C(=O)/C(=C/c3cccnc3)SC2=S)cc1`, for which the AC50 entry is “inactive”.

`S=c1[nH]nc(-c2ccncc2)n1Cc1ccco1`: the AC50 entry is “inactive”.

With `CCN(CC)c1ccc(/C=N/NC(=O)c2ccco2)c(O)c1`, the AC50 result was “inactive”.

As to `COc1ccc(-c2n[nH]c(=S)n2-c2ccc(C)cc2)cc1OC`, the AC50 result was “inactive”.

For `Cc1ccc(S(=O)(=O)N2CCN=C2SCc2cccnc2)cc1`, the AC50 entry is “inactive”.

With `COc1ccc(-c2cn[nH]c2N)c(OC)c1`, the concentration at half-maximal activity (AC50) is 7 µM (active).

For `Cc1cc(C)nc(NNC(=O)c2ccccc2O)n1`, the AC50 entry is “inactive”.

Consider `CCn1c(-c2ccc(N)cc2)nc2ccccc21`, for which the AC50 result was “inactive”.

In the case of `COC(=O)C1C(C(C)C)N(c2ccccc2)OC1(C)O` (stereo unspecified), the AC50 entry was “inactive”.

As for `COc1cc(/C=N/NC(=O)Cn2cnc3c2c(=O)n(C)c(=O)n3C)ccc1O`, the AC50 result is “inactive”.

In the case of `Cc1ccsc1C=Nc1ccc(O)cc1`, the AC50 entry was “inactive”.

As for `Nc1ccc(CCc2ccc(N)cc2)cc1`, the AC50 entry is “inactive”.

With `O=C(O)CCCN1C(=O)/C(=C\c2ccc(-c3nc4ccccc4s3)o2)SC1=S`, the AC50 result is “inactive”.

Regarding `COc1ccc(N2C(=O)CSC2c2ccncc2)cc1` (stereo unspecified), the AC50 entry was “inactive”.

In the case of `O=C(NCC(=O)N1CCN(c2ccccc2O)CC1)c1cccs1`, the AC50 result is “inactive”.

For the compound `Cc1cc(C(=O)NNc2ccc(F)cc2)no1`, the AC50 entry was “inactive”.

Consider `Cc1cccc(N/N=C/c2ccc(O)c(O)c2O)c1`, for which the AC50 entry is “inactive”.

On to `S=c1[nH]nc(-c2ccco2)n1Cc1ccccc1`, for which the AC50 result is “inactive”.

With `Cc1cccnc1Nc1nc(-c2ccc(O)cc2O)cs1`, the AC50 entry was “inactive”.

Consider `CN(C)c1ccc(CNS(=O)(=O)c2ccc3c(c2)NC(=O)CS3)cc1`, for which the AC50 entry is “inactive”.

With `Cc1ccc(C2C(C#N)=C(N)Oc3cc(N)ccc32)cc1` (stereo unspecified), the AC50 entry is “inactive”.

`O=C(Nc1ccc(Cl)c(Cl)c1)Nc1ccccc1C(=O)O`: the AC50 entry was “inactive”.

As for `CCc1ccc(-c2csc3[n+]2CCN3C(C)=O)cc1`, the AC50 entry was “inactive”.

As for `N#CC1=C(N)Oc2n[nH]c(-c3cccs3)c2C1c1ccco1` (stereo unspecified), the AC50 result was “inactive”.

In the case of `CCn1c(-c2ccccc2O)n[nH]c1=S`, the AC50 result was “inactive”.

As for `CCn1c(/C=C/c2ccc(O)cc2)nc2ccccc2c1=O`, the AC50 entry is “inactive”.

Take `O=C1CS/C(=N/N=C/c2ccco2)N1Cc1ccc(F)cc1`: the AC50 result is “inactive”.

As for `COc1cc(/C=C2\SC(=Nc3ccccc3OC)NC2=O)ccc1O`, the AC50 entry is “inactive”.

The AC50 is the midpoint of the concentration-response curve, whichever way the signal moves.
